PubChem BioAssay (Tox21)
Records with an inconclusive call do not appear. Active and inactive are the calls of the source. Calls come from the whole dose curve; as a rule, active = well fitted cell-killing curve with a large enough effect in the repeat runs; inconclusive = weak or mixed curves, or effect the other way; inactive = no such curve, though single readings can be large or run the other way.

Assay: qHTS assay to identify small molecule antagonists of the vitamin D receptor (VDR) signaling pathway - cell viability counter screen (AID 743225); note: nearly all actives have a fitted effect of over 50% in size
Conditions: VDR-bla HEK293T viability, CellTiter-Glo luminescence, 16 h; series mostly up to 61 µM
Description: U.S. Tox21 Program National Center for Advancing Translational Sciences [NCATS] NIH Chemical Genomics Center [NCGC] U.S. Environmental Protection Agency [EPA] National Institutes of Environmental Health Sciences [NIEHS] National Toxicology Program [NTP] U.S. Food and Drug Administration [FDA] Tox21 Assay Overview: The vitamin D receptor (VDR), a member of nuclear hormone receptor superfamily, plays a critical role in calcium homeostasis and bone metabolism. It is also involved in cell differentiation and growth, and thrombogenicity. To identify the compounds that inhibit VDR signaling, the VDR-UAS-bla HEK 293T cell line (Invitrogen, Carlsbad, CA, USA) containing a beta-lactamase reporter gene under the control of an upstream activator sequence (UAS) was used to screen the Tox21 10K compound library. The cytotoxicity of the Tox21 compound library against the VDR-bla cell line was tested in parallel by measuring the cell viability using CellTiter-Glo assay (Promega, Madison, WI) in the same wells.
Tox21 Assay Protocol Summary: VDR-bla cells were dispensed at 2,000 cells/5 uL of assay medium per well into black wall/clear-bottom 1536-well plates using a Multidrop Combi (Thermo Fisher Scientific, Waltham, MA) dispenser. After the assay plates were incubated at a 37C and 5% CO2 for 4 h, 23 nL of compounds dissolved in DMSO, positive controls or DMSO only was transferred to the assay plate by a Pintool station (Kalypsys, San Diego, CA), followed by addition of 1 uL of 1-alpha, 25-Dihydroxy Vitamin D3 (3 nM, final concentration in the wells) using a Bioraptr Flying Reagent Dispenser (FRD) workstation (Beckman Coulter, Indianapolis, IN). The plates were incubated at 37C and 5% CO2 for 16 h, and then 1 uL of LiveBLAzerTM B/G FRET substrate was added using a Bioraptr FRD. The plates were incubated at room temperature for 2 h and fluorescence intensity was measured by an Envision plate reader (PerkinElmer, Shelton, CT). For cell viability readout that measures cytotoxicity, 3 ul/well of CellTiter-Glo reagent was added into the assay plates using a Bioraptr FRD. After 30 min incubation at room temperature, the luminescence intensity in the plates was measured using a ViewLux plate reader (PerkinElmer).
% is set by controls: 0 for no effect and ±100 for the full control effect.

Which outcome does the source give for `Cc1ccc(C(=O)c2ccccc2)cc1` here?
The outcome was “inactive”.

With `CCCn1cc[n+](C)c1C` as the compound, how does the outcome read?
Its outcome is “inactive”.

With `CC(C)(C)OC(=O)c1cccc(N)c1` as the compound, how does the outcome read?
The outcome was “inactive”.

For `CC(=O)c1ccc2ccccc2c1`, which outcome is on record?
Its outcome is “inactive”.

Which outcome does the source give for `Cc1cccc(C)c1NC(=O)CC12CCCN1CCC2` here?
The outcome was “inactive”.

With `CC1=CCC(O)(C(C)C)CC1` (stereo not given) as the compound, how does the outcome read?
The outcome was “inactive”.

Which outcome does the source give for `CCCCS(=O)(=O)N[C@@H](Cc1ccc(OCCCCC2CCNCC2)cc1)C(=O)O` here?
Its outcome is “inactive”.

For `CC(C)(C)C(=O)c1ccccc1`, which outcome is on record?
The outcome was “inactive”.

With `CC/C=C\CCOC(C)OCC` (stereo not given) as the compound, how does the outcome read?
The outcome was “inactive”.

Which viability change, negative = cytotoxic does the source give for `NC(N)=NCCN1CCCCCCC1` here?
The viability change, negative = cytotoxic was -3.67% [at 0.628 µM] (inactive).

For `CC(CC=O)CC(C)(C)C` (stereo not given), which outcome is on record?
The outcome was “inactive”.

With `CC(COc1ccccc1)NN` (stereo not given) as the compound, how does the outcome read?
The outcome was “inactive”.

Which outcome does the source give for `c1ccc(CCc2ccccc2)cc1` here?
The outcome was “inactive”.

For `CC(C)NNC(=O)c1ccncc1`, which outcome is on record?
The outcome was “inactive”.

With `O=S(=O)(O)c1cccc2ccccc12` as the compound, how does the outcome read?
The outcome was “inactive”.

With `O=C(O)CNC(=O)c1ccc(CO)o1` as the compound, how does the outcome read?
The outcome was “inactive”.

Which outcome does the source give for `CC[N+](CC)(CC(=O)Nc1c(C)cccc1C)Cc1ccccc1` (tested in a mixture with another compound) here?
The outcome was “inactive”.

For `C=C[Si](OC(C)=O)(OC(C)=O)OC(C)=O`, which outcome is on record?
Its outcome is “inactive”.

With `CC1OC1C1CCC2(C)OC2C1` (stereo not given) as the compound, how does the outcome read?
The outcome was “inactive”.

Which outcome does the source give for `CC1(C)[C@@H]2CC[C@@]1(C)[C@H](O)C2` here?
Its outcome is “inactive”.

With `O=C(c1ccccc1)C1(O)CCCCC1` as the compound, how does the outcome read?
Its outcome is “inactive”.

With `CC1=CC(=O)[C@H]2C[C@@H]1C2(C)C` as the compound, how does the outcome read?
Its outcome is “inactive”.

With `CCC(=O)OCc1ccccc1` as the compound, how does the outcome read?
Its outcome is “inactive”.

With `O=C(O)CCSCCC(=O)O` as the compound, how does the outcome read?
Its outcome is “inactive”.

Which outcome does the source give for `CCCC(=O)O[C@]1(C(=O)CC)CC[C@H]2[C@@H]3CCC4=CC(=O)CC[C@]4(C)[C@H]3[C@@H](O)C[C@@]21C` here?
Its outcome is “inactive”.

Which outcome does the source give for `C[C@@H]1C[C@H]2[C@@H]3C[C@H](F)C4=CC(=O)C(Cl)=C[C@]4(C)[C@@]3(F)[C@@H](O)C[C@]2(C)[C@@]1(O)C(=O)CO` here?
Its outcome is “inactive”.

For `C=CCOCC(O)CO` (stereo not given), which outcome is on record?
Its outcome is “inactive”.

Which outcome does the source give for `CC(=O)Oc1cccc(C)c1` here?
The outcome was “inactive”.

With `CC(=O)Nc1ccc(OCC(O)CNC(C)C)cc1` (stereo not given) as the compound, how does the outcome read?
The outcome was “inactive”.

Which outcome does the source give for `COc1ccnc(CS(=O)c2nc3cc(OC(F)F)ccc3[nH]2)c1OC` (stereo not given) here?
Its outcome is “inactive”.

For `COC(=O)Nc1ccc(Cl)c(Cl)c1`, which outcome is on record?
The outcome was “inactive”.

With `CC(=O)c1ccccc1[N+](=O)[O-]` as the compound, how does the outcome read?
Its outcome is “inactive”.

For `C=CCCC(=O)O`, which outcome is on record?
Its outcome is “inactive”.

With `CC(C)CCCO` as the compound, how does the outcome read?
Its outcome is “inactive”.

Which outcome does the source give for `Cc1ccnc(NS(=O)(=O)c2ccc(N)cc2)n1` here?
The outcome was “inactive”.

For `CN1CCC(=C2c3ccccc3CCc3cccnc32)CC1`, which outcome is on record?
The outcome was “inactive”.

For `C[N+]1(CC2COC(c3ccccc3)(c3ccccc3)O2)CCCCC1` (stereo not given), which outcome is on record?
The outcome was “inactive”.

With `[K+]` as the compound, how does the outcome read?
Its outcome is “inactive”.

Which outcome does the source give for `C=CC(C)(CCC=C(C)C)OC(=O)CC` (stereo not given) here?
The outcome was “inactive”.

With `Clc1cc(Cl)cc(Cl)c1` as the compound, how does the outcome read?
The outcome was “inactive”.
